Assay results: PubChem BioAssay (NCATS)
Inconclusive results are not listed. Calls of active or inactive are those of the source. Unless noted, calls come from the whole dose curve; as a rule, active = well fitted curve in the direction sought with a large enough effect; inconclusive = small, poorly fitted or top-dose-only effect, or another doubt; inactive = no such curve, though single readings can be large; an effect the other way counts as inactive or inconclusive.

Assays:
[1] = target: Lysosomal acid glucosylceramidase (Homo sapiens) (UniProt P04062); experiment: Glucocerebrosidase-p2 (AID 348; in the data active = potency below about 10 µM; note: potency is the fitted concentration of half-maximal effect); conditions: purified GBA, blue fluorogenic substrate, 40 min
Chain of Lysosomal acid glucosylceramidase (Homo sapiens) (P04062 whole entry, looked up): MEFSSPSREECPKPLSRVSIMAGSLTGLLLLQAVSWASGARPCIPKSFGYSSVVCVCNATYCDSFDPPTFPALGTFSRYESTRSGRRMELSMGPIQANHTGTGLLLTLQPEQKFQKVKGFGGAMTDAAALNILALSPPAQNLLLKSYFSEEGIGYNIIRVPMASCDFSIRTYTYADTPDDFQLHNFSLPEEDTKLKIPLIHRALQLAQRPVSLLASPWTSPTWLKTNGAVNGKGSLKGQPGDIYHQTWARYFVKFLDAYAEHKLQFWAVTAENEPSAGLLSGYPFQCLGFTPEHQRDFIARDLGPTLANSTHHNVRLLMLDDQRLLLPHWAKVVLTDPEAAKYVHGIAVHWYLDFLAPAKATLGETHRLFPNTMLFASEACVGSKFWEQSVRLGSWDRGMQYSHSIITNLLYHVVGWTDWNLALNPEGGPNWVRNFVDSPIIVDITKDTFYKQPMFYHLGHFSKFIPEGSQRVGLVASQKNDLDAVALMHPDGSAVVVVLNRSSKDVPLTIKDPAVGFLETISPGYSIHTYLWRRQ
Procedure, shortened: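 Compounds titrated from 0.6 nM upwards against 0.2 nM enzyme in pH 5.9 citric acid/KH2PO4, taurocholate, tween-20; blue fluorogenic substrate 80 uM, 40 min room temperature, stopped and read Ex 365/Em 440 for AC50.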

[2] = AP1 Signaling Pathway (AID 357; active = well fitted curve in either direction with a large enough effect, not every such curve was filed as active;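 note: ME-180 reporter cells stimulated with EGF at its EC50 level; % is set by controls: 0 for no effect and ±100 for the full control effect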); conditions: ME-180 AP-1-bla reporter, EGF-induced, beta-lactamase ratio, 5 h; at 7.69 µM (top of the series) unless noted
Procedure, shortened: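 Modulation of EGF-driven AP-1 transcription was assessed with a beta-lactamase reporter in ME-180 cells. Compound and EC50 EGF were co-incubated 5 hours at 37 °C before 2.5-hour CCF4 loading at room temperature and dual-emission reading.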

[3] = target: Cytochrome P450 1A2 (Homo sapiens) (UniProt P05177); experiment: p450-cyp1a2 (AID 410; calls by dose curve; note: potency is the fitted concentration of half-maximal effect;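 for activity change, negative = inhibition: -100% = full effect of reference inhibitor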)
Chain of Cytochrome P450 1A2 (Homo sapiens) (P05177 whole entry, looked up): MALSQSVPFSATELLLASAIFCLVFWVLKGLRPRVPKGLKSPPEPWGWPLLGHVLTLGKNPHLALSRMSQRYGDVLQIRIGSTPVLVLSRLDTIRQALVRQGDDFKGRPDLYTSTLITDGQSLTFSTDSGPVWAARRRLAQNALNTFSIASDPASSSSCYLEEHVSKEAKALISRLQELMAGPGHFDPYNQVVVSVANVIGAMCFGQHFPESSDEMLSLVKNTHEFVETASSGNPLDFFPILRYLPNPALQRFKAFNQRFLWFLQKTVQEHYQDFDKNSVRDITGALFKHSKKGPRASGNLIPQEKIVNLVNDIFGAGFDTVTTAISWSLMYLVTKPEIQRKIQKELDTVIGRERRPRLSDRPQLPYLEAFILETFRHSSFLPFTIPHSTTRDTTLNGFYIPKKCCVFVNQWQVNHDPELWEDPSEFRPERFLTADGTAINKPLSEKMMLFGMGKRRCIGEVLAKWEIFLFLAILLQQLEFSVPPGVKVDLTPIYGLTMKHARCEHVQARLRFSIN
Procedure, shortened: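 Inhibition was calculated relative to 57 uM furafylline (full inhibition). The reaction used human CYP1A2 at 20nM with Luciferin-ME at its Km, 100uM, driven by an NADPH-regenerating system for 60 min at room temperature.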

[4] = NFAT Signaling Pathway (AID 444; active = well fitted curve in either direction with a large enough effect, not every such curve was filed as active;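 note: carbachol stimulus at about its EC50 of 1 µM final; % is set by controls: 0 for no effect and ±100 for the full control effect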); conditions: Jurkat NFAT-bla M1, carbachol, beta-lactamase ratio, 5 h; at 7.69 µM (top of the series) unless noted
Procedure, shortened: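 Read-out: CCF4 FRET ratio (460 nm/530 nm) after 1 h RT dye loading, used for %activity and AC50 from titration series. Cells: Jurkat NFAT-β-lactamase/M1 line, treated with compound plus 1 uM carbachol for 5 h, 37 °C.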

[5] = Stat Signaling Pathway (AID 446; active = well fitted curve in either direction with a large enough effect, not every such curve was filed as active;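 note: ME-180 cervical cancer cells given 40 pM IL-6 alongside compound; SIE-controlled beta-lactamase reporter measured as 460/530 nm FRET emission ratio; % is set by controls: 0 for no effect and ±100 for the full control effect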); conditions: ME-180 SIE beta-lactamase reporter, IL-6 stimulated, 5 h; at 7.69 µM (top of the series) unless noted
Procedure, shortened: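 ME-180 cells carrying a SIE-driven beta-lactamase reporter are stimulated with 40 pM IL-6 for 5 h at 37C in the presence of compound. The 460/530 nm FRET substrate ratio is read after 2.5 h at RT. Data are normalised to 300 pM IL-6 and to 125 nM JAK inhibitor controls.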

[6] = target: Glucocorticoid receptor (Homo sapiens) (UniProt P04150); experiment: GR-GFP Redistribution (AID 450;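 active = compounds whose dose series gives a full or clear partial fitted curve of increased nuclear translocation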; note: potency is the fitted concentration of half-maximal effect); conditions: U2OS GR-GFP nuclear translocation, laser cytometry, 2 h
Chain of Glucocorticoid receptor (Homo sapiens) (P04150 whole entry, looked up, the tested form may be a part): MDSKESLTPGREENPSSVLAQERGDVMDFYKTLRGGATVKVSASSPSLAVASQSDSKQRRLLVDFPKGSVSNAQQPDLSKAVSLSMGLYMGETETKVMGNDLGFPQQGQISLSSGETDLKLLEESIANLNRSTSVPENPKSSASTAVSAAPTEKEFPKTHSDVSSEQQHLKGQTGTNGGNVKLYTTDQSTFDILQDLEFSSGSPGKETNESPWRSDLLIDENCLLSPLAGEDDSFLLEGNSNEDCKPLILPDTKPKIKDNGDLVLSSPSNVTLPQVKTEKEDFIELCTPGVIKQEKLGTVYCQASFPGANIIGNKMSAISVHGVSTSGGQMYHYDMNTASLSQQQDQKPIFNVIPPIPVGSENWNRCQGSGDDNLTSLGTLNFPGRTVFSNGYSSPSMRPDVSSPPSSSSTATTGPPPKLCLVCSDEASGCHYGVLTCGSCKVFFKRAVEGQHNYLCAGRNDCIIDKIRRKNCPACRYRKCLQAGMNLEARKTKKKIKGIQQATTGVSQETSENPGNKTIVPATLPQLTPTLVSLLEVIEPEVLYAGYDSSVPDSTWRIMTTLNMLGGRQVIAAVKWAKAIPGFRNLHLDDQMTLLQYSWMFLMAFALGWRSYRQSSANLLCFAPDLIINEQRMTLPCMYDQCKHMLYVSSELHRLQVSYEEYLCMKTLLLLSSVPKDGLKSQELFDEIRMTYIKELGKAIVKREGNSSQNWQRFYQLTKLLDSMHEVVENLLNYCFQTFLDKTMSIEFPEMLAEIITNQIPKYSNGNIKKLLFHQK

[7] = target: Glucocorticoid receptor (Homo sapiens) (UniProt P04150); experiment: GR-EFC Redistribution (AID 451; calls by dose curve; note: potency is the fitted concentration of half-maximal effect); conditions: CHO-K1 GR-EFC translocation, beta-gal luminescence, 2 h
Procedure, shortened: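 Translocation of GR-ED fusion to nuclear EA restores b-gal, read by luminescence after 1 h room-temperature detection. Engineered CHO-K1 biosensor cells, 1,000/well, exposed 2 h at 37 C to titrations up to 46 uM final.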

[8] = target: Mitogen-activated protein kinase 10 (Mus musculus) (UniProt Q61831); experiment: JNK3 AlphaScreen Assay (AID 530; active = well fitted curve in either direction with a large enough effect, not every such curve was filed as active;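 note: kinase came from lysate of stimulated human HepG2 cells; signal reports phosphorylation of biotinylated GST-cJun 1-79 at Ser73 with 10 µM ATP; % is set by controls: 0 for no effect and ±100 for the full control effect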)
Procedure, shortened: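 Room-temperature AlphaScreen kinase assay; pre-activated HepG2 lysate as JNK3 source, biotin-GST-cJun(1-79) substrate, 10 uM ATP, compound 15 min preincubation.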

[9] = target: Dual specificity protein kinase CLK4 (Homo sapiens) (UniProt Q9HAZ1); experiment: qHTS Assay for Inhibitors of CDC-like Kinase 4 (Kinase-Glo Assay) (AID 1770); note: nearly all actives have a fitted effect of over 65% in size; note: potency is the fitted concentration of half-maximal effect
Chain of Dual specificity protein kinase CLK4 (Homo sapiens) (Q9HAZ1 whole entry, looked up): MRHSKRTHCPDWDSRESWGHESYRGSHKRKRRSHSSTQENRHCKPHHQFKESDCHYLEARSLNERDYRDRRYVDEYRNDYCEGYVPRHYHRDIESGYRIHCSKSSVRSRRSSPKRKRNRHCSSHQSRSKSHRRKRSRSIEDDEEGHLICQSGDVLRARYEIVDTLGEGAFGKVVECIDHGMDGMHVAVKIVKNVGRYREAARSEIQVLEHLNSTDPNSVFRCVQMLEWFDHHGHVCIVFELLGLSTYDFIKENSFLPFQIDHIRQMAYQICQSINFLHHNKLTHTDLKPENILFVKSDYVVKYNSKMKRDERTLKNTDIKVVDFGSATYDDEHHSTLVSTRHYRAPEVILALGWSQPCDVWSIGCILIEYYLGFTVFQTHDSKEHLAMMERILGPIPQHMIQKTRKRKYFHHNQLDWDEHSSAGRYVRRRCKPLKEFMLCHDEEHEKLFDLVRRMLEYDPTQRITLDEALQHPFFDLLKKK
Procedure, shortened: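 Recombinant human Clk4 (25 nM) phosphorylated RS repeat peptide (100 uM) with 1 uM ATP in Tris pH 7.5/MgCl2/EGTA/DTT/Triton buffer for 4.5 h at room temperature. Residual ATP was quantified by Kinase-Glo luciferase luminescence.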

[10] = target: Dual specificity protein kinase CLK4 (Homo sapiens) (UniProt Q9HAZ1); experiment: qHTS Assay for Inhibitors of CDC-like Kinase 4 (ADP-Glo Assay) (AID 1771); note: nearly all actives have a fitted effect of over 70% in size; note: potency is the fitted concentration of half-maximal effect
Procedure, shortened: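 Kinase reaction: Clk4 at 25 nM, RS repeat peptide substrate at 100 uM, ATP at 1 uM, 1 hr, room temperature. Product ADP detected as luciferase signal via ADP-Glo.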

[11] = target: Dual specificity protein kinase CLK4 (Homo sapiens) (UniProt Q9HAZ1); experiment: qHTS Assay for Inhibitors of CDC-like Kinase 4 (ADP-FP Assay) (AID 1795); note: nearly all actives have a fitted effect of over 60% in size; note: potency is the fitted concentration of half-maximal effect
Procedure, shortened: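 Recombinant human Clk4 (6.25 nM) phosphorylated RS repeat peptide (100 uM) with 1 uM ATP in Tris pH 7.5/MgCl2/EGTA/DTT/Triton buffer for one hour. ADP was quantified by Transcreener competitive fluorescence polarization against an ADP calibration curve.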

[12] = target: Ubiquitin carboxyl-terminal hydrolase 1 (Homo sapiens) (UniProt O94782); experiment: Inhibitors of USP1/UAF1: Pilot qHTS (AID 504865);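 note: rhodamine fluorescence freed from ubiquitin-rhodamine substrate followed over time; top concentration of the series differs between compounds; % is set by controls: 0 for no effect and ±100 for the full control effect; nearly all actives have a fitted effect of over 35% in size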
Chain of Ubiquitin carboxyl-terminal hydrolase 1 (Homo sapiens) (O94782 whole entry, looked up): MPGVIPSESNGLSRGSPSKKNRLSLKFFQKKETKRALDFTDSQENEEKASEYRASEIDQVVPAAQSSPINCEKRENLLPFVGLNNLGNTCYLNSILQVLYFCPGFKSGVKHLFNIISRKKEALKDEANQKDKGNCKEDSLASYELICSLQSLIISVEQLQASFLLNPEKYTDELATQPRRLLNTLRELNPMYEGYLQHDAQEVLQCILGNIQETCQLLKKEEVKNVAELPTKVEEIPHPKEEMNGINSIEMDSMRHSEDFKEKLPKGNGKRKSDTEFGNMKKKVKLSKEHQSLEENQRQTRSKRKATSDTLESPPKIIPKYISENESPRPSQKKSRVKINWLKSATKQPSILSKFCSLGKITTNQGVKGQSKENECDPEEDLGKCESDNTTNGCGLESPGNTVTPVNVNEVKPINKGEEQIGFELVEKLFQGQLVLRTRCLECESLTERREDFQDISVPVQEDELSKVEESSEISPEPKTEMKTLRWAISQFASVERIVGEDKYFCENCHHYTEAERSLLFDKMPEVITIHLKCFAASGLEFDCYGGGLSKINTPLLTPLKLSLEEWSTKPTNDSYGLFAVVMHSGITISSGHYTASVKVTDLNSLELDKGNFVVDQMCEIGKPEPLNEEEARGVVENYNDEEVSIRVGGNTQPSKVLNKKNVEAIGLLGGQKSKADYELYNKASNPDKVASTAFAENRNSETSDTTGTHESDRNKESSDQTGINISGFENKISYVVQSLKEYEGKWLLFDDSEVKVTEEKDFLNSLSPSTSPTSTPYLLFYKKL
Procedure, shortened: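 USP1/UAF1 complex (1nM) preincubated with compound 15 min at room temperature, then Ub-Rho substrate (150nM final) added. Fluorescence read kinetically at 480/540 nm, 6 reads every 60 seconds. Buffer: 50mM HEPES pH 7.8, 0.5mM EDTA, 0.1 mg/ml BSA, 1mM TCEP, 0.01% Tween-20.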

[13] = Primary qHTS for small molecule stabilizers of the endoplasmic reticulum resident proteome: Secreted ER Calcium Modulated Protein (SERCaMP) assay (AID 1508630); note: % is set by controls: 0 for no effect and ±100 for the full control effect
Procedure, shortened: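 GLuc-SERCaMP-expressing SH-SY5Y cells, pretreated 16 h with compound, are challenged with thapsigargin to empty ER calcium stores; after 4 h, coelenterazine is added directly to the medium and luminescence is imaged.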

[14] = target: 3',5'-cyclic-AMP phosphodiesterase 4B (Homo sapiens) (UniProt Q07343); experiment: qHTS Assay for Inhibitors of PDE-IV (AID 607; active = well fitted activation curve with a large enough effect in the main read-out, with a control signal flat, not every such curve was filed as active; note: % of control where 0% means no effect)
Chain of 3',5'-cyclic-AMP phosphodiesterase 4B (Homo sapiens) (Q07343 whole entry, looked up): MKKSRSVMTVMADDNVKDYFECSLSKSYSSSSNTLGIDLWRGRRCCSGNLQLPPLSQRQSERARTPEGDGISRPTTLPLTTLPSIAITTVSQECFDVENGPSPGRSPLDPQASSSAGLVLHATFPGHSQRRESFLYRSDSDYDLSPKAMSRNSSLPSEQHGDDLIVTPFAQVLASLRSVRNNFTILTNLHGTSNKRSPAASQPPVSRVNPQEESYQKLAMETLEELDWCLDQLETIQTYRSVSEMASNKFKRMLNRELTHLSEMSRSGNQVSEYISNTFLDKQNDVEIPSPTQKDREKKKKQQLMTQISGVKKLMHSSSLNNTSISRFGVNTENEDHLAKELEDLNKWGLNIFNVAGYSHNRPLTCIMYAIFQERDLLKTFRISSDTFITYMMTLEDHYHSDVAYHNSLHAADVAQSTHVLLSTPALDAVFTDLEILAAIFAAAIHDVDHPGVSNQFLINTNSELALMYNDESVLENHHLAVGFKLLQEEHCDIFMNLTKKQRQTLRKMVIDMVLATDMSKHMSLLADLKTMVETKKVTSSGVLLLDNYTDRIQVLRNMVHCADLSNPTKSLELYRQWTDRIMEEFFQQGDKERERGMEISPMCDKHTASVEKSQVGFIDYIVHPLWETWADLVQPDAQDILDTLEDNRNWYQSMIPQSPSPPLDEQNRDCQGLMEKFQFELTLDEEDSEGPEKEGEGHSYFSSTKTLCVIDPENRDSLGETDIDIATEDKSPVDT
Procedure, shortened: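 HEK293 ACTOne cells with CNG channel (1000/well), endogenous PDE4; membrane potential dye, compounds up to 22.9 uM final. Fluorescence Ex 535/Em 590; RO 20-1724 (100 uM final) as reference.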

[15] = target: Cytochrome P450 2C9 (Homo sapiens) (UniProt P11712); experiment: qHTS Assay for Inhibitors and Substrates of Cytochrome P450 2C9 (AID 883); note: % is set by controls: 0 for no effect and ±100 for the full control effect; nearly all actives have a fitted effect of over 60% in size
Chain of Cytochrome P450 2C9 (Homo sapiens) (P11712 whole entry, looked up): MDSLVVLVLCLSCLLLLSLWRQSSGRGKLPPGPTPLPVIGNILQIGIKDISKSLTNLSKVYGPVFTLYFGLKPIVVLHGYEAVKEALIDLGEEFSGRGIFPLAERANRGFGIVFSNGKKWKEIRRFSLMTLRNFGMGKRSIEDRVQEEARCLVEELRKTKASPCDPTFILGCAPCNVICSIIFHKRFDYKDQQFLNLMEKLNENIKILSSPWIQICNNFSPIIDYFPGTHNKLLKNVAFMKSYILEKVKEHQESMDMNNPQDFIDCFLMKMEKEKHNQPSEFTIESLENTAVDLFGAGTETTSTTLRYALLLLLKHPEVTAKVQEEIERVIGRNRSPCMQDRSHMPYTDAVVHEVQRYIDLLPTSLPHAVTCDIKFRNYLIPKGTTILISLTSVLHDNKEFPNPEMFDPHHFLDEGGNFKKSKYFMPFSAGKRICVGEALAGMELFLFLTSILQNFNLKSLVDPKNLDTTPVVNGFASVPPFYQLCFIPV
Procedure, shortened: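 Inhibition of CYP2C9 is scored as loss of luminescence, with 57uM sulphaphenazole defining 100% inhibition. Substrate Luciferin-H is used at 100uM, equal to its KM; enzyme at 10nM in 25mM KPO4, 60 min at 37C with NADPH regeneration.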

[16] = target: Cytochrome P450 3A4 (Homo sapiens) (UniProt P08684); experiment: qHTS Assay for Activators of Cytochrome P450 3A4 (AID 885); note: nearly all actives have a fitted effect of over 65% in size
Chain of Cytochrome P450 3A4 (Homo sapiens) (P08684 whole entry, looked up): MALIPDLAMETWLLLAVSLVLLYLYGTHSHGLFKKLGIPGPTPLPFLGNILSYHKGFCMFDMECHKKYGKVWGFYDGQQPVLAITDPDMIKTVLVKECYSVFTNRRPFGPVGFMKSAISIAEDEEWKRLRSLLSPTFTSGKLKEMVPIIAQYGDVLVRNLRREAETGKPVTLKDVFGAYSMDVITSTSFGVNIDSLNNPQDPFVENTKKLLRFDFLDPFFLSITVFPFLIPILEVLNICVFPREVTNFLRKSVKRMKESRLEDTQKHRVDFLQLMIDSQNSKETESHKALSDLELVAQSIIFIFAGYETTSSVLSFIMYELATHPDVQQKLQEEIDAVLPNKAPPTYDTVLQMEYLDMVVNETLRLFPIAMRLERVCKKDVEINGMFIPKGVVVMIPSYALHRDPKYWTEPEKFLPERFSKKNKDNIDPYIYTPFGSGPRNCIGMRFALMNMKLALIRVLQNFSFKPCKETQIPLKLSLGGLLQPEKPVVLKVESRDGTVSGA
Procedure, shortened: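 Human CYP3A4 (20 nM) with Luciferin-PPXE at 25 uM (its KM) in 200 mM KPO4; 10 min compound preincubation, then NADPH regeneration and 60 min reaction at RT. Luciferin read by luminescence; normalized to 57 uM ketoconazole full inhibition.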

[17] = target: Cytochrome P450 3A4 (Homo sapiens) (UniProt P08684); experiment: qHTS Assay for Inhibitors and Substrates of Cytochrome P450 3A4 (AID 884); note: potency is the fitted concentration of half-maximal effect; nearly all actives have a fitted effect of over 50% in size
Procedure, shortened: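 20 nM human CYP3A4 with 25 uM Luciferin-PPXE (at KM) in 200 mM KPO4, preincubated 10 min with compound; NADPH regeneration started a 60 min RT reaction. Luciferin detected by luminescence, normalized to 57 uM ketoconazole as full inhibition.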

Cn1c(=O)c(-c2ccccc2)nc2cnc(Nc3ccccc3)nc21
active: Potency [3] 15.8 µM
inactive: Potency [1] > 11.4 µM | activity change, negative = inhibition [2] 6.58% | activity change, negative = inhibition [4] -7.03% | activity, negative = inhibition [5] 8.87% | Potency [6] > 9.22 µM | Potency [7] > 46 µM | Potency [8] | Potency [9] | Potency [10] | Potency [11] | Potency [12] | outcome [13]

CS(=O)(=O)Nc1cccc(-c2cc(NCc3cccs3)ncn2)c1
inactive: Potency [1] > 11.4 µM | activity change, negative = inhibition [2] -14.7% | activity change, negative = inhibition [4] -3.98% | activity, negative = inhibition [5] -1.82% | Potency [6] > 46 µM | Potency [7] > 46 µM | Potency [8] | Potency [14] | activity change, negative = inhibition [15] 35.3% [at 2.29 µM] | Potency [16] | Potency [12] | outcome [13]
active: Potency [3] 6.31 µM | Potency [9] 10 µM | Potency [10] 12.6 µM | Potency [11] 12.6 µM

CNc1ncncc1-c1ccccc1C(F)(F)F
inactive: Potency [1] > 11.4 µM | activity change, negative = inhibition [2] 2.43% | Potency [3] | activity change, negative = inhibition [4] 11.4% | activity, negative = inhibition [5] 22.6% | Potency [6] > 46 µM | Potency [7] > 46 µM | Potency [8] | Potency [14] | Potency [16] | Potency [9] | Potency [10] | Potency [11] | Potency [12] | outcome [13]
active: Potency [17] 0.794 µM

COCCn1c(=O)c(-c2cccc(C#N)c2)nc2cnc(Oc3ccc(OC)cc3)nc21
inactive: Potency [1] > 11.4 µM | activity change, negative = inhibition [2] -21.9% | activity change, negative = inhibition [4] 7% | activity, negative = inhibition [5] -15% | Potency [6] > 9.22 µM | Potency [7] > 46 µM | Potency [8] | Potency [14] | Potency [16] | Potency [9] | Potency [10] | Potency [11] | Potency [12] | outcome [13]
active: Potency [3] 12.6 µM | Potency [17] 2.51 µM

COCCn1c(=O)c(-c2cc(F)cc(F)c2)nc2cncnc21
active: Potency [3] 2 µM
inactive: Potency [1] > 11.4 µM | activity change, negative = inhibition [2] -5.19% | activity change, negative = inhibition [4] 1.95% | activity, negative = inhibition [5] -7.77% | Potency [6] > 9.22 µM | Potency [7] > 46 µM | Potency [8] | Potency [14] | Potency [16] | Potency [9] | Potency [10] | Potency [11] | Potency [12] | outcome [13]

CN(C)C(=O)c1ccc(-c2nccc(NCc3ccccc3)n2)cc1
inactive: Potency [1] > 11.4 µM | activity change, negative = inhibition [2] -2.34% | activity change, negative = inhibition [4] 15.6% | activity, negative = inhibition [5] -5.63% | Potency [6] > 46 µM | Potency [7] > 46 µM | Potency [8] | Potency [14] | Potency [16] | Potency [9] | Potency [10] | Potency [11] | Potency [12] | outcome [13]
active: Potency [3] 15.8 µM
